Molecules are shown by their SMILES. Unmarked numbers belong to inactive results.

Here are results for 39 molecules from the supplement of paper PMC11219838.

The experiment deals with Caenorhabditis elegans L1 (N2). As to the kind of experiment: survival and reproduction score of C. elegans L1 (0: 0-10 living worms, 1: 11-20, 2: 21-50, 3: >50, 4: overgrown) (score 0-4); higher = more worms, less nematicidal, active = 1 or less; extreme values may be limits of the assay. The settings on record: 60 µM; 6 days; temperature: 20 °C. In a few lines: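 Synchronized C. elegans N2 L1s (about 20 per well) were grown in 96-well plates in liquid NGM with E. coli HB101 and compound at 60 µM final (0.6% v/v DMSO), shaken sealed at 200 rpm and 20 °C for 6 days. The ordinal score for survival and reproduction counted living worms per well under a dissection microscope. The scale ran 0 (0–10 worms) to 4 (overgrown, starved), averaged over two biological replicates.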
As for `CCCc1ccc(-c2ccc(-c3nc(-c4ccccn4)no3)cc2)cc1`, the “survival and reproduction score” value is 4.

Regarding `CCSc1nnc(-c2ccc(Cl)cc2Cl)o1`, the “survival and reproduction score” value was 0 (active).

For `CCOc1nc(-c2ccccc2)ccc1-c1noc(-c2cccc(OC)c2)n1`, the “survival and reproduction score” value was 4.

Regarding `Cc1cccc(C)c1NC(=O)CSc1nnc(-c2ccncc2)o1`, the “survival and reproduction score” value was 4.

`c1ccc(COc2cccc(-c3nc(-c4ccccn4)no3)c2)cc1`: the “survival and reproduction score” value is 4.

Regarding `CC(C)(C)c1ccc(-c2noc(COc3ccccc3)n2)cc1`, the “survival and reproduction score” value is 4.

For the molecule `c1coc(-c2nnc(-c3ccco3)o2)c1`, the “survival and reproduction score” value was 4.

Regarding `O=C(CSc1nnc(-c2ccc(Br)cc2)o1)N1CCCCCC1`, the “survival and reproduction score” value was 4.

As for `Cc1ccc(-c2nnc(SCc3ccccc3)o2)cc1`, the “survival and reproduction score” value is 0 (active).

With `COc1ccc(Cl)cc1NC(=O)CSc1nnc(-c2ccco2)o1`, the “survival and reproduction score” value is 4.

Take `Cc1cc(OCc2nc(-c3ccncc3)no2)c(C)cc1Br`: the “survival and reproduction score” value is 4.

As for `COc1ccccc1NC(=O)CSc1nnc(-c2ccc(Cl)cc2)o1`, the “survival and reproduction score” value is 4.

As to `CC(=O)Nc1cccc(-c2nnc(SCc3ccc(F)cc3)o2)c1`, the “survival and reproduction score” value was 4.

As to `COc1cccc(NC(=O)c2ccccc2-c2nc(-c3ccc(F)cc3)no2)c1`, the “survival and reproduction score” value was 4.

For `CCOc1cc(-c2nc(-c3ccc(C)nc3OCC)no2)cc(OCC)c1OCC`, the “survival and reproduction score” value is 4.

Take `Clc1ccc(-c2nc(-c3ccncc3)no2)c(Cl)c1`: the “survival and reproduction score” value is 2.

For `O=C(c1ccccc1-c1nc(-c2ccccc2)no1)N1CCCCC1`, the “survival and reproduction score” value was 4.

For the molecule `Cc1cc(Cl)ccc1NC(=O)CSc1nnc(-c2ccncc2)o1`, the “survival and reproduction score” value was 4.

Turning to `CCc1cccc(CC)c1NC(=O)CSc1nnc(-c2ccccc2OC)o1`, the “survival and reproduction score” value was 4.

With `COc1ccc(-c2noc(-c3ccccc3Cl)n2)cc1`, the “survival and reproduction score” value was 4.

On to `Cc1ccc(SCc2nc(-c3cccnc3)no2)cc1`, for which the “survival and reproduction score” value was 1.5.

On to `COc1ccccc1OCc1nc(-c2cccc(Br)c2)no1`, for which the “survival and reproduction score” value was 4.

`CCC(=O)Nc1ccccc1-c1nc(-c2cccnc2)no1`: the “survival and reproduction score” value was 4.

Turning to `Cc1ccc(-c2nc(-c3ccccc3)no2)cc1`, the “survival and reproduction score” value was 0.5 (active).

For `COC(=O)c1ccc(NC(=O)CSc2nnc(-c3ccc(Cl)cc3Cl)o2)cc1`, the “survival and reproduction score” value was 4.

`CCOc1cc(-c2nc(-c3cc4ccccc4nc3OC)no2)cc(OCC)c1OCC`: the “survival and reproduction score” value was 4.

`Fc1ccccc1-c1nc(-c2ccc(Cl)cc2)no1`: the “survival and reproduction score” value was 1 (active).

As for `O=C(CSc1nnc(-c2ccc(Cl)cc2Cl)o1)c1ccc2c(c1)OCCO2`, the “survival and reproduction score” value is 4.

Turning to `COc1ccccc1-c1nnc(SCC(=O)Nc2ccc(F)cc2)o1`, the “survival and reproduction score” value is 4.

For `O=C(CSc1nnc(-c2ccccc2)o1)Nc1cc(C(F)(F)F)ccc1Cl`, the “survival and reproduction score” value is 4.

As for `Brc1ccc(-c2noc(-c3cccs3)n2)o1`, the “survival and reproduction score” value was 0 (active).

Regarding `CCOc1ccc(-c2noc(-c3ccncc3)n2)cc1OC`, the “survival and reproduction score” value was 4.

Turning to `COc1ccc(-c2nnc(SCC(=O)c3ccc4ccccc4c3)o2)cc1`, the “survival and reproduction score” value is 4.

As to `COc1ccc(-c2noc(-c3ccc(C)cc3)n2)cc1`, the “survival and reproduction score” value is 3.

With `CC(C)Oc1ccc(-c2nc(-c3ccccc3)no2)cc1`, the “survival and reproduction score” value is 0 (active).

In the case of `Cc1ccc(-c2noc(-c3ccc(Br)cc3)n2)cc1`, the “survival and reproduction score” value was 4.

Consider `Clc1ccc(CSc2nnc(-c3ccccn3)o2)cc1`, for which the “survival and reproduction score” value is 4.

For `COc1ccc(C(=O)CSc2nnc(-c3cccc(Br)c3)o2)cc1`, the “survival and reproduction score” value was 4.

As to `Cc1cc(C)c(C)c(OCc2nc(-c3cccnc3)no2)c1`, the “survival and reproduction score” value is 4.
